# In PubChem BioAssay:
# Records with an inconclusive call do not appear. Calls of active or inactive are those of the source.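 The calls were made as follows, unless noted: active = normalized viability below 100% at a tested concentration; inactive = the rest.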
# How the values were obtained:
# [1] = viability loss in pontine glioma line – cell-based, SU-DIPG-XVII, MIPE5.0, CellTiter-Glo, qHTS, dose response (AID 1347060; cut-off not given, nearly all actives have AC50 up to about 26 µM;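 as to AC50: cells exposed to compound for 48 hours before viability readout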); conditions: CellTiter-Glo ATP luminescence
# [2] = viability loss in pontine glioma line – cell-based, SU-DIPG-XIII, MIPE4.0, CellTiter-Glo, qHTS, dose response (AID 1347061; cut-off not given, nearly all actives have AC50 up to about 37 µM;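 also: cells exposed to compound for 48 hours before readout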); conditions: CellTiter-Glo ATP luminescence
# [3] = viability loss in pontine glioma line – cell-based, JHH-DIPG-1, MIPE4.0, CellTiter-Glo, qHTS, dose response (AID 1347062; cut-off not given, nearly all actives have AC50 up to about 27 µM;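 as to AC50: cells exposed to compound for two days before readout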); conditions: JHH-DIPG-1 viability, CellTiter-Glo ATP luminescence
# [4] = viability loss in pontine glioma line – cell-based, SU-DIPG-IV, MIPE4.0, CellTiter-Glo, qHTS, dose response (AID 1347063; cut-off not given, nearly all actives have AC50 up to about 30 µM;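 also: compound exposure lasted 48 hours before the viability readout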); conditions: CellTiter-Glo ATP luminescence
# [5] = viability loss in pontine glioma line – cell-based, SU-DIPG-XIII, MIPE5.0, CellTiter-Glo, qHTS, dose response (AID 1347064; cut-off not given, nearly all actives have AC50 up to about 23 µM;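 as to AC50: cells exposed to compound for 48 hours before the viability read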); conditions: CellTiter-Glo ATP luminescence
# [6] = viability loss in pontine glioma line – cell-based, SU-DIPG-XXV, MIPE5.0, CellTiter-Glo, qHTS, dose response (AID 1347065; cut-off not given, nearly all actives have AC50 up to about 26 µM;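 also: cells exposed to compound for 48 hours before ATP readout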); conditions: CellTiter-Glo ATP luminescence
# [7] = growth inhibition of DIPG cells – cell-based, MIPE4.0 library, CellTiter-Glo luminescence, qHTS (AID 1347066; cut-off not given, nearly all actives have AC50 up to about 30 µM;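 also: cells exposed to compound for 48 hours before readout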); conditions: SU-DIPG-VI viability, CellTiter-Glo ATP luminescence
# [8] = JHH-DIPG-1 glioma cell viability, MIPE5.0 library, CellTiter-Glo luminescence, qHTS (AID 1347067; cut-off not given, nearly all actives have AC50 up to about 26 µM;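 also: cells exposed to compound for 48 hours before readout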); conditions: JHH-DIPG-1 glioma viability, CellTiter-Glo ATP luminescence
# [9] = growth inhibition of DIPG cells – cell-based, MIPE5.0 library, qHTS (AID 1347068; cut-off not given, nearly all actives have IC50 up to about 30 µM;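 as to IC50: cells exposed to compound for 48 hours before viability readout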); conditions: SU-DIPG-XXV viability
# [10] = compounds altering HSF1 focus formation in cells – imaging, Selleck Cancer Library (AID 1347162; in the data active = plate-normalised HSF1 focus index below about 0.46); conditions: human cells, HSF1 nuclear foci imaging, at 10 µM; SSMD: measured here: HSF1 foci SSMD mean; cell count: measured here: cell number; plate-normalised HSF1 focus index: stronger effect = lower value
# [11] = drug combination growth inhibition, ovarian cancer – cell-based, oncology-focused library, rucaparib conditional, profiling panel (AID 1508598); conditions: patient-derived ovarian cancer cells, CellTiter-Glo viability, 144 h, stronger effect = lower value
# [12] = viability loss with induced miR-34 in A549 – imaging, A549 dox-inducible miR-34, nuclei and caspase counts, primary screen (AID 1347080;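 active = compounds whose cell count with miR-34 switched on is under 0.7 times the count with it off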); conditions: A549 miR-34 inducible, Hoechst nuclei count, 48 h
# [13] = MELAS cybrid and Rieske KO viability enhancers – cell-based, MELAS cybrids, Rieske KO mouse fibroblasts, CellTiter-Glo, primary screen (AID 1508586;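 active = mean z-score across replicates of 1.96 or higher in either the MELAS or the Rieske mutant cell line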;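 also: z relative to plate mean and SD of compound and empty wells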); conditions: low glucose
# [14] = growth inhibition, single agent or in combination, cell-based, chromothripsis tumors, cisplatin or BGB combos (AID 1671449; in the data active = inhibition above about 80%;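 also: cells exposed for 96 hours; 0% = vehicle DMSO and 100% = killing by high DMSO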); conditions: LFS_MB_P medulloblastoma cells
# [15] = growth inhibition, single agent and combos, cell-based, chromothripsis tumors, cisplatin or BGB combos (AID 1671450; in the data active = inhibition above about 80%;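 also: cells exposed to compound for four days; 0% = vehicle DMSO and 100% = cell killing by high DMSO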); conditions: HDN33 neuroblastoma cells, stronger effect = higher value
# [16] = growth inhibition, single agents and combos, ICB984, cell-based, cisplatin or BGB combos, synergistic combos for chromothripsis tumors (AID 1671451; call rule not given here;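 also: cells exposed for 96 hours before readout; 0% = vehicle DMSO and 100% = killing by high DMSO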); conditions: ICB984 medulloblastoma cells, drug combinations, stronger effect = higher value
# [17] = growth inhibition, single agents and combos, HTB85, cell-based, BGB or cisplatin IC20 combos, synergistic combos for chromothripsis tumors (AID 1671453; in the data active = inhibition above about 80%;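 also: cells exposed for 96 hours before readout; 0% = vehicle DMSO and 100% = high DMSO killing control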); conditions: HTB85 osteosarcoma cells, drug combinations, stronger effect = higher value
# [18] = growth inhibition, MDA-MB-436, cell-based, BGB or cisplatin combos, synergistic combos for chromothripsis tumors (AID 1671458; call rule not given here;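 also: cells exposed for 96 hours; 0% = vehicle DMSO and 100% = killing by high DMSO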); conditions: MDA-MB-436 breast carcinoma growth inhibition, drug combinations, stronger effect = higher value
# [19] = BT084 cell growth, single and combined drugs, ICGC_MB145, cisplatin and BGB IC40 combos (AID 1671461; in the data active = inhibition above about 80%;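 also: cells exposed to drugs for 96 hours; 0% = vehicle DMSO and 100% = high DMSO full killing control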); conditions: BT084 medulloblastoma cells, drug combinations, stronger effect = higher value
# [20] = RCMB18 cell growth, single agent and combined, cisplatin and BGB IC40 combos (AID 1671462; in the data active = inhibition above about 80%;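 also: cells exposed to compound for four days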); conditions: RCMB18 medulloblastoma cells, stronger effect = higher value
# [21] = stronger effect = lower value, cell number ratio, induced over uninduced
# [22] = measured here: relative caspase fold change +Dox/-Dox
# [23] = measured here: total cells with miR-34 induction, stronger effect = lower value
# [24] = measured here: total cells without miR-34 induction
# [25] = MELAS cybrid survival, CellTiter-Glo 48 h, stronger effect = higher value
# [26] = Rieske KO mouse fibroblast survival, CellTiter-Glo 72 h
compound,measurement,setting,value
CCC[C@H](NC(=O)/C(C#N)=C/c1cccc(Br)n1)c1ccccc1,AC50,[1],3.32 µM (active)
same,AC50,[2],26.4 µM (active)
same,AC50,[3],3.32 µM (active)
same,AC50,[4],2.35 µM (active)
same,AC50,[5],3.32 µM (active)
same,AC50,[6],2.63 µM (active)
same,AC50,[7],9.35 µM (active)
same,AC50,[8],4.68 µM (active)
same,IC50,[9],16.6 µM (active)
same,SSMD,[10],-18.6
same,cell count,[10],6540
same,plate-normalised HSF1 focus index,[10],0.0433 (active)
same,viability,"[11]; at 0.000305 µM, OCI-C5x cells, with rucaparib 10 µM, 100% = cells with rucaparib alone",119% (inactive)
same,viability,"[11]; at 0.000305 µM, OCI-C5x cells, without rucaparib",122% (inactive)
same,viability,"[11]; at 0.000305 µM, OCI-P5x cells, with rucaparib 20 µM, 100% = cells with rucaparib alone",94.8% (active)
same,viability,"[11]; at 0.000305 µM, OCI-P5x cells, without rucaparib",113% (inactive)
same,viability,"[11]; at 0.00122 µM, OCI-C5x cells, with rucaparib 10 µM, 100% = cells with rucaparib alone",114% (inactive)
same,viability,"[11]; at 0.00122 µM, OCI-C5x cells, without rucaparib",137% (inactive)
same,viability,"[11]; at 0.00122 µM, OCI-P5x cells, with rucaparib 20 µM, 100% = cells with rucaparib alone",95.1% (active)
same,viability,"[11]; at 0.00122 µM, OCI-P5x cells, without rucaparib",111% (inactive)
same,viability,"[11]; at 0.00488 µM, OCI-C5x cells, with rucaparib 10 µM, 100% = cells with rucaparib alone",121% (inactive)
same,viability,"[11]; at 0.00488 µM, OCI-C5x cells, without rucaparib",137% (inactive)
same,viability,"[11]; at 0.00488 µM, OCI-P5x cells, with rucaparib 20 µM, 100% = cells with rucaparib alone",98.7% (active)
same,viability,"[11]; at 0.00488 µM, OCI-P5x cells, without rucaparib",114% (inactive)
same,viability,"[11]; at 0.0195 µM, OCI-C5x cells, with rucaparib 10 µM, 100% = cells with rucaparib alone",111% (inactive)
same,viability,"[11]; at 0.0195 µM, OCI-C5x cells, without rucaparib",135% (inactive)
same,viability,"[11]; at 0.0195 µM, OCI-P5x cells, with rucaparib 20 µM, 100% = cells with rucaparib alone",104% (inactive)
same,viability,"[11]; at 0.0195 µM, OCI-P5x cells, without rucaparib",110% (inactive)
same,viability,"[11]; at 0.0781 µM, OCI-C5x cells, with rucaparib 10 µM, 100% = cells with rucaparib alone",108% (inactive)
same,viability,"[11]; at 0.0781 µM, OCI-C5x cells, without rucaparib",128% (inactive)
same,viability,"[11]; at 0.0781 µM, OCI-P5x cells, with rucaparib 20 µM, 100% = cells with rucaparib alone",104% (inactive)
same,viability,"[11]; at 0.0781 µM, OCI-P5x cells, without rucaparib",128% (inactive)
same,viability,"[11]; at 0.313 µM, OCI-C5x cells, with rucaparib 10 µM, 100% = cells with rucaparib alone",126% (inactive)
same,viability,"[11]; at 0.313 µM, OCI-C5x cells, without rucaparib",134% (inactive)
same,viability,"[11]; at 0.313 µM, OCI-P5x cells, with rucaparib 20 µM, 100% = cells with rucaparib alone",102% (inactive)
same,viability,"[11]; at 0.313 µM, OCI-P5x cells, without rucaparib",123% (inactive)
same,viability,"[11]; at 1.25 µM, OCI-C5x cells, with rucaparib 10 µM, 100% = cells with rucaparib alone",106% (inactive)
same,viability,"[11]; at 1.25 µM, OCI-C5x cells, without rucaparib",141% (inactive)
same,viability,"[11]; at 1.25 µM, OCI-P5x cells, with rucaparib 20 µM, 100% = cells with rucaparib alone",46.8% (active)
same,viability,"[11]; at 1.25 µM, OCI-P5x cells, without rucaparib",111% (inactive)
same,viability,"[11]; at 5 µM, OCI-C5x cells, with rucaparib 10 µM, 100% = cells with rucaparib alone",8.18% (active)
same,viability,"[11]; at 5 µM, OCI-C5x cells, without rucaparib",102% (inactive)
same,viability,"[11]; at 5 µM, OCI-P5x cells, with rucaparib 20 µM, 100% = cells with rucaparib alone",2.03% (active)
same,viability,"[11]; at 5 µM, OCI-P5x cells, without rucaparib",8.95% (active)
Cc1ccccc1C(C(=O)NC1CCCCC1)N(C(=O)Cn1ccnc1C)c1cccc(F)c1 (stereo not given),outcome,[1],inactive
same,outcome,[2],inactive
same,outcome,[3],inactive
same,outcome,[4],inactive
same,outcome,[5],inactive
same,outcome,[6],inactive
same,outcome,[7],inactive
same,outcome,[8],inactive
same,outcome,[9],inactive
same,fold change,[12]; [21],0.844 (inactive)
same,fold change,[12]; [22],0.447
same,cell count,[12]; [23],8020
same,cell count,[12]; [24],9500
same,z-score,[13]; [25],0.145 (inactive)
same,z-score,[13]; [26],0.11
Nc1ncnc2c1c(-c1cnc3[nH]ccc3c1)nn2C1CCCC1,AC50,[1],0.934 µM (active)
same,AC50,[2],3.72 µM (active)
same,AC50,[3],6.62 µM (active)
same,AC50,[4],0.296 µM (active)
same,AC50,[5],1.32 µM (active)
same,AC50,[6],0.661 µM (active)
same,AC50,[7],4.69 µM (active)
same,AC50,[8],1.66 µM (active)
same,IC50,[9],1.66 µM (active)
same,fold change,[12]; [21],0.933 (inactive)
same,fold change,[12]; [22],0.447
same,cell count,[12]; [23],1360
same,cell count,[12]; [24],1460
same,z-score,[13]; [25],2.61 (active)
same,z-score,[13]; [26],-3.58
same,inhibition,"[14]; at 0.5 µM, stronger effect = higher value",-21.6% (inactive)
same,inhibition,"[14]; measured here: combination with BGB IC20, at 0.005 µM",-12.8%
same,inhibition,"[14]; measured here: combination with BGB IC40, at 0.005 µM",-34.4%
same,inhibition,"[14]; measured here: combination with BGB IC40, at 0.05 µM",-33.1%
same,inhibition,"[14]; measured here: combination with cisplatin, at 0.5 µM, stronger effect = higher value",-37.9%
same,inhibition,"[14]; measured here: combination with cisplatin, at 5 µM, stronger effect = higher value",101%
same,inhibition,"[15]; BGB combo, at 5 µM",93.7%
same,inhibition,[15]; at 0.5 µM,34.8% (inactive)
same,inhibition,"[15]; cisplatin combo, at 5 µM",89.8%
same,inhibition,"[15]; measured here: with BGB IC20 combination, at 0.5 µM",27.9%
same,inhibition,"[15]; measured here: with cisplatin IC20 combination, at 0.5 µM",38.9%
same,inhibition,"[15]; single agent, at 5 µM",94.1%
same,inhibition,"[16]; BGB IC20 combo, at 0.005 µM",3.47%
same,inhibition,"[16]; BGB IC40 combo, at 0.005 µM",0.136%
same,inhibition,"[16]; BGB IC40 combo, at 0.05 µM",75.2%
same,inhibition,[16]; at 0.5 µM,-26.8% (inactive)
same,inhibition,"[16]; cisplatin combo, at 0.05 µM",74.3%
same,inhibition,"[16]; cisplatin combo, at 0.5 µM",-46.2%
same,inhibition,"[16]; cisplatin combo, at 5 µM",-4.06%
same,inhibition,"[16]; measured here: 5 uM single agent, at 5 µM",-4.21%
same,inhibition,[17]; at 0.5 µM,49.5% (inactive)
same,inhibition,"[17]; measured here: with BGB IC20, at 0.5 µM",55.4%
same,inhibition,"[17]; measured here: with BGB IC20, at 5 µM",97.6%
same,inhibition,"[17]; measured here: with cisplatin IC20, at 0.5 µM",38.8%
same,inhibition,"[17]; measured here: with cisplatin IC20, at 5 µM",94.1%
same,inhibition,"[17]; single agent, at 5 µM",95.9%
same,inhibition,[18]; at 0.5 µM,-11.6% (inactive)
same,inhibition,"[18]; measured here: BGB combination, at 0.5 µM",0.573%
same,inhibition,"[18]; measured here: BGB combination, at 5 µM",42.9%
same,inhibition,"[18]; measured here: cisplatin combination, at 0.5 µM",-39.3%
same,inhibition,"[18]; measured here: cisplatin combination, at 5 µM",36.2%
same,inhibition,[19]; at 0.5 µM,26.7% (inactive)
same,inhibition,"[19]; cisplatin combination, at 0.5 µM",42.3%
same,inhibition,"[19]; cisplatin combination, at 5 µM",38.7%
same,inhibition,"[19]; measured here: BGB IC40 combination 0.05 uM, at 0.05 µM",-23%
same,inhibition,"[19]; single agent, at 5 µM",59.1%
same,inhibition,[20]; at 0.5 µM,1.21% (inactive)
same,inhibition,"[20]; cisplatin combo, at 5 µM",73.6%
same,inhibition,"[20]; measured here: BGB IC40 combination, at 0.05 µM",-7.03%
same,inhibition,"[20]; measured here: combination with cisplatin, at 0.5 µM",-23.9%
same,inhibition,"[20]; single agent, at 5 µM",64.6%
